# How the values were obtained:
# [1] = target: Tyrosine-protein kinase Fyn (Homo sapiens) (UniProt P06241); conditions: at 1 µM
# [2] = target: Tyrosine-protein kinase HCK (Homo sapiens) (UniProt P08631); conditions: at 0.1 µM
# [3] = target: Tyrosine-protein kinase HCK (Homo sapiens) (UniProt P08631); conditions: at 1 µM
# [4] = target: Insulin-like growth factor 1 receptor (Homo sapiens) (UniProt P08069); conditions: at 0.1 µM
# [5] = target: Insulin-like growth factor 1 receptor (Homo sapiens) (UniProt P08069); conditions: at 1 µM
# [6] = target: Insulin receptor (Homo sapiens) (UniProt P06213); conditions: at 0.1 µM
# Sequence of Insulin receptor (Homo sapiens) (P06213 28-758 limits assumed): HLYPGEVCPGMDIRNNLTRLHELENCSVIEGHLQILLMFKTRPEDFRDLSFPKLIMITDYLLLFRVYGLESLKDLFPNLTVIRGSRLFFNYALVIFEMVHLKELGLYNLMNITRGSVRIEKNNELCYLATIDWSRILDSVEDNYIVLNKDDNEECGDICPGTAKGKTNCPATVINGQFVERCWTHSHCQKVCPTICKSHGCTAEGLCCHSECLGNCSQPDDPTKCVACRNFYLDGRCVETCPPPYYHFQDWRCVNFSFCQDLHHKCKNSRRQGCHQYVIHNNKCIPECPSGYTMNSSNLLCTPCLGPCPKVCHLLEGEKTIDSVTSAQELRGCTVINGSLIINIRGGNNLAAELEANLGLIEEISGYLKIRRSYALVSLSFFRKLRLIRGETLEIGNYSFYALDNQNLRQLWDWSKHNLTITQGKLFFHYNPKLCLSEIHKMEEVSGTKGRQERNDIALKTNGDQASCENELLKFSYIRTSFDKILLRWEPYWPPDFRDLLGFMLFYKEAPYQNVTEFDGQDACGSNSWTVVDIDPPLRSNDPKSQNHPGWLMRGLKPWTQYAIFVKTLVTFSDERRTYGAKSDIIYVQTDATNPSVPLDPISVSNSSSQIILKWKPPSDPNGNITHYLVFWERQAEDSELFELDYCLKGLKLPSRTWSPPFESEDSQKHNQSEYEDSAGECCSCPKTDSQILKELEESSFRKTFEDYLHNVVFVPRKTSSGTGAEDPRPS
# Sequence of Insulin receptor (Homo sapiens) (P06213 763-1382 limits assumed): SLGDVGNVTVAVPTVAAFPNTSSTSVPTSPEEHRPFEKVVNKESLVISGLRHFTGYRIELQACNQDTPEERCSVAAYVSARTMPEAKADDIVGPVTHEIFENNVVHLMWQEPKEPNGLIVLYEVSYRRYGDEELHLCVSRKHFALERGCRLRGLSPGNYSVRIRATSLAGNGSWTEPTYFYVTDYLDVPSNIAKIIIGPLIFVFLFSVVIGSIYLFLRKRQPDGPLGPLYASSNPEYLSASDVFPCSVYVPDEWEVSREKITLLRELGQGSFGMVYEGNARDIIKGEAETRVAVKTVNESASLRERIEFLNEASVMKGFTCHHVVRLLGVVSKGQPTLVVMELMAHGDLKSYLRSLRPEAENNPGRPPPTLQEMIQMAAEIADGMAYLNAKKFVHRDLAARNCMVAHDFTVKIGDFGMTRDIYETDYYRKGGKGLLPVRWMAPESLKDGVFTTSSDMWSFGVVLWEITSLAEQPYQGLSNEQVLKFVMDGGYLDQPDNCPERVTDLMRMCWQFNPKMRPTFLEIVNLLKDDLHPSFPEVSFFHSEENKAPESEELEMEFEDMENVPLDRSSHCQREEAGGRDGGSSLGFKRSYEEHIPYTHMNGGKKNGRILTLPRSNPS
# [7] = target: Insulin receptor (Homo sapiens) (UniProt P06213); conditions: at 1 µM
# [8] = target: Insulin receptor-related protein (Homo sapiens) (UniProt P14616); conditions: at 0.1 µM
# Sequence of Insulin receptor-related protein (Homo sapiens) (P14616 27-742 limits assumed): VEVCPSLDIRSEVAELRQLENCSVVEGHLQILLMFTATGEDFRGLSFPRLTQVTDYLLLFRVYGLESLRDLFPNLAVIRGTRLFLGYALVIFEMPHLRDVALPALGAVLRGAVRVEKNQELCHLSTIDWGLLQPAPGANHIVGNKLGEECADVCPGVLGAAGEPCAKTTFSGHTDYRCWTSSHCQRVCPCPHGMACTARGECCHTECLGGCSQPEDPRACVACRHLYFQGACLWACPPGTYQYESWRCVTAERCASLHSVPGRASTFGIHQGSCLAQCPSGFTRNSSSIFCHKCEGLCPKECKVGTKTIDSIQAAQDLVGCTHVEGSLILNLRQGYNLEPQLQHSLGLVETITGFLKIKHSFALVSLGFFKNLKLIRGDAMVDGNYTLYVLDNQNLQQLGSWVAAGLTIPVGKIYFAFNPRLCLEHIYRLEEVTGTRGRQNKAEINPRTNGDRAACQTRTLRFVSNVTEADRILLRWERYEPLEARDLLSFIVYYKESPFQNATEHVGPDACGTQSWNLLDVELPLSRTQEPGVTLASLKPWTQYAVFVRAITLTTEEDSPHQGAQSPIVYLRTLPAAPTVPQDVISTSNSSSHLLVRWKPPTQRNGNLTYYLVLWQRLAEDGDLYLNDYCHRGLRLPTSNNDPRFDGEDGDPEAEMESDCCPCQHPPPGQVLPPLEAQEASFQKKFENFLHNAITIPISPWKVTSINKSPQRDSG
# Sequence of Insulin receptor-related protein (Homo sapiens) (P14616 747-1297 limits assumed): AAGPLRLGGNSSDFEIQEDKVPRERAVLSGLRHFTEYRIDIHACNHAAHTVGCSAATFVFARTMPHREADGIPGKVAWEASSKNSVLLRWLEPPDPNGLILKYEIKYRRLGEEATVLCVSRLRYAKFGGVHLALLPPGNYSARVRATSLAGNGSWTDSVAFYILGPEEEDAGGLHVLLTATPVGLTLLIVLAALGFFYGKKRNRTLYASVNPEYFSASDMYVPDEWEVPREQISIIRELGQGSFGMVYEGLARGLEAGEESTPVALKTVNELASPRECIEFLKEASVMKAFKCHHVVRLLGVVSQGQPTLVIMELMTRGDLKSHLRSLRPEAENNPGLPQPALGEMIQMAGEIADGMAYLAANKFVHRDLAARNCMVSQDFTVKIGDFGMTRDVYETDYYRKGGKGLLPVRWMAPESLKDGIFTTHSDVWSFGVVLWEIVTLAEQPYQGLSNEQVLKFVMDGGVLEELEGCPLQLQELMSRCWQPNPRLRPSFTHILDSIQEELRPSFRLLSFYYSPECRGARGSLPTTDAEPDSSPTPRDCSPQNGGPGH
# [9] = target: Insulin receptor-related protein (Homo sapiens) (UniProt P14616); conditions: at 1 µM
# [10] = target: T1, Tyrosine-protein kinase ITK/TSK (Homo sapiens) (UniProt Q08881); conditions: at 0.1 µM;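 note: mean percent inhibition of ITK from the GSK PKIS screen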
# T1 sequence (whole entry): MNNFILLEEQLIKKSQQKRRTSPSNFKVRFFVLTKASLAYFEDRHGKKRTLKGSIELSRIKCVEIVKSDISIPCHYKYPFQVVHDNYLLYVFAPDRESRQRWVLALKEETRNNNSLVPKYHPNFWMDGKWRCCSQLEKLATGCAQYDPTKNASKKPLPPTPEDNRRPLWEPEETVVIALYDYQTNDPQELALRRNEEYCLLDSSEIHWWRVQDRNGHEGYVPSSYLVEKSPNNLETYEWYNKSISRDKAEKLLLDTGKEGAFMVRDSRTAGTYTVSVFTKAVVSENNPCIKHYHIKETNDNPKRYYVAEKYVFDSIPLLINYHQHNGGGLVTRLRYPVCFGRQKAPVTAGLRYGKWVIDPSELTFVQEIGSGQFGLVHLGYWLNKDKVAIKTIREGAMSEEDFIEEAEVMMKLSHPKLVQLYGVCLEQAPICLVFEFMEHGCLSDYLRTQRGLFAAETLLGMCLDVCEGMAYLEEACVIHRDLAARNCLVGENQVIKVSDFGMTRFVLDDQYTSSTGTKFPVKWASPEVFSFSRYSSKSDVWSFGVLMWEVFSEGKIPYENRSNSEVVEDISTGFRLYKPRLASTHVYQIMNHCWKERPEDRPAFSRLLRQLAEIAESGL
# Sequence of Insulin-like growth factor 1 receptor (Homo sapiens) (P08069 31-736 limits assumed): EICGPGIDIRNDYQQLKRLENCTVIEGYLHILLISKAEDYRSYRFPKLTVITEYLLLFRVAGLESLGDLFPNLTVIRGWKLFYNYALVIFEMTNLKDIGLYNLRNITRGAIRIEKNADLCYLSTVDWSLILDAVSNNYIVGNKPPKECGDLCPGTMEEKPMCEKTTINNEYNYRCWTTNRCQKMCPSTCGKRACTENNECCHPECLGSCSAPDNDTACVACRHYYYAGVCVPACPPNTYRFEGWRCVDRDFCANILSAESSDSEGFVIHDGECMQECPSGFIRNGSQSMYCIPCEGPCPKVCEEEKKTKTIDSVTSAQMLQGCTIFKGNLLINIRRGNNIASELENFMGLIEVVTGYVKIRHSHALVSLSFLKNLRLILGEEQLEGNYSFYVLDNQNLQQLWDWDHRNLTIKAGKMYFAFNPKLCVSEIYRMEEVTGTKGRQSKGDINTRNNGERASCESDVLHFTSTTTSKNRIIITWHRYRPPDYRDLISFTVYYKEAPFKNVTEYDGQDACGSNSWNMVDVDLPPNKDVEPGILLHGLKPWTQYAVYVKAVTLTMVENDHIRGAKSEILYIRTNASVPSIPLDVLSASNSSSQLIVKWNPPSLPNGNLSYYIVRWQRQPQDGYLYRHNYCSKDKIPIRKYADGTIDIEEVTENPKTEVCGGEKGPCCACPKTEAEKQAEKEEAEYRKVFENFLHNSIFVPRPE
# Sequence of Insulin-like growth factor 1 receptor (Homo sapiens) (P08069 741-1367 limits assumed): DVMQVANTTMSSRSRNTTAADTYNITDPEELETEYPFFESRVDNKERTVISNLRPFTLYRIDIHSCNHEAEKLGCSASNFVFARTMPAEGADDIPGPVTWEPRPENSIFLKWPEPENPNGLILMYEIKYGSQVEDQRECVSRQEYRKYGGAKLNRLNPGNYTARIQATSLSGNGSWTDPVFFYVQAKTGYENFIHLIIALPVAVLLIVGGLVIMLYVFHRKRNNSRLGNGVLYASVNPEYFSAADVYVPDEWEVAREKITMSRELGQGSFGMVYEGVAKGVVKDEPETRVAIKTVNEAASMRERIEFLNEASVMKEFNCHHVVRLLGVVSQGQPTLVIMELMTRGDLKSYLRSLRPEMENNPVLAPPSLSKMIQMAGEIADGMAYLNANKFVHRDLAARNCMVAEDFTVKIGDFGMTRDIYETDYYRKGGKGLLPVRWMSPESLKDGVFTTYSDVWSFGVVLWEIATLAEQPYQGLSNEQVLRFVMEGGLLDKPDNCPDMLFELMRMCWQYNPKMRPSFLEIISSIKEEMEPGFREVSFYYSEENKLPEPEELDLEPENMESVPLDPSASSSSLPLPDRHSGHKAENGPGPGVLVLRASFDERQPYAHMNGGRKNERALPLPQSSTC
# Sequence of Tyrosine-protein kinase Fyn (Homo sapiens) (P06241 2-537 limits assumed): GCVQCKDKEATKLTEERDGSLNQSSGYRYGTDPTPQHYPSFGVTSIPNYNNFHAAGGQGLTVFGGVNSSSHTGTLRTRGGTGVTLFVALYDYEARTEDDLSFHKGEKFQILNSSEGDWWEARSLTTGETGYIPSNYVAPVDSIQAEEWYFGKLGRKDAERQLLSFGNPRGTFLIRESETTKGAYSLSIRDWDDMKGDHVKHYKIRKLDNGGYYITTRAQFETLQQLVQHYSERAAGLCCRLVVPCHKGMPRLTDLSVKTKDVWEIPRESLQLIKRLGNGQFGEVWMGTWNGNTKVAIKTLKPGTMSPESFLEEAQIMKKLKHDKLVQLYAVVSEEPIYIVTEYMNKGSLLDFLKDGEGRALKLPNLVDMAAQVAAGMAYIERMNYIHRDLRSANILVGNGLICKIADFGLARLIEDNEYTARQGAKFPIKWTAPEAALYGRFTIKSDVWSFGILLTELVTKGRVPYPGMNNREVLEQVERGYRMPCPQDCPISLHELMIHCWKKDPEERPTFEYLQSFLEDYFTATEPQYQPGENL
# Sequence of Tyrosine-protein kinase HCK (Homo sapiens) (P08631 2-526 limits assumed): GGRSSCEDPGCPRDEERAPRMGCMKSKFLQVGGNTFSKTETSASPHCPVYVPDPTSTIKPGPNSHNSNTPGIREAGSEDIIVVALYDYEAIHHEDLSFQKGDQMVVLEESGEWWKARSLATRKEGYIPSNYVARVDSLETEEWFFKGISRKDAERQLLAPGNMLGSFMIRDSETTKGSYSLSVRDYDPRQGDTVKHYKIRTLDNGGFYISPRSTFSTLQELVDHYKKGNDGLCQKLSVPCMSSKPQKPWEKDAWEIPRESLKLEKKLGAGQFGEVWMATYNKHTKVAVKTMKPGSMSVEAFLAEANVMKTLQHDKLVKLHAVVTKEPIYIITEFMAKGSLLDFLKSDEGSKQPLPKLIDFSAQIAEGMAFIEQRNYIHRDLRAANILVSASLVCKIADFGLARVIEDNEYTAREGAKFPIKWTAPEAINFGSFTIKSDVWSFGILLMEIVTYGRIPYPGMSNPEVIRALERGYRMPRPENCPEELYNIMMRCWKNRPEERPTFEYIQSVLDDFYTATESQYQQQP
SMILES,inhibition [1] [%],inhibition [2] [%],inhibition [3] [%],inhibition [4] [%],inhibition [5] [%],inhibition [6] [%],inhibition [7] [%],inhibition [8] [%],inhibition [9] [%],inhibition [10] [%]
CCN(CC)Cc1ccc(Nc2nccc(-c3cnn4ncccc34)n2)cc1,5.04,4.93,13.5,3.11,54.6,21.9,73.2,2.45,7.36,-3.08
Nc1nccc(-c2c(-c3ccc(F)cc3)ncn2C2CCC(O)CC2)n1 (stereo not drawn),6.58,1.96,12.7,-1.46,-1.17,0.89,-0.36,-0.97,-2.71,-0.36
FC(F)(F)c1cccc(Nc2nccc(-c3cnn4nc(-c5ccccc5)ccc34)n2)c1,7.18,1.72,6.11,-1.86,-1.43,-2.61,1.45,0.93,0.27,-0.41
Clc1ccc(CNc2nccc(-c3cnn4ncccc34)n2)cc1,0.07,5.97,5.79,2.48,–,0.04,1.97,2.17,2.19,0
COc1ccc2ncn(-c3cc(O[C@H](C)c4ccccc4Cl)c(C(N)=O)s3)c2c1,-3.05,5.34,5.31,–,-6.53,0.89,3.79,2.92,3.51,-4.15
O=C(Nc1n[nH]c2cc(-c3cc(F)ccc3F)ccc12)C1CC1,6.73,7.73,8.12,0.54,2.05,7.13,4.97,1.56,0.94,2.16
NC(=O)c1cc(-c2ccncc2)cc(-c2ccccc2)c1N,37.6,12.1,43.7,5.73,5.9,6.28,6.25,2.11,1.56,1.61
CCc1ccc(Oc2nccc(-c3c(-c4ccc(F)cc4)ncn3C3CCNCC3)n2)cc1,7.59,4.84,8.91,5.24,3.51,5.54,3.85,2.18,3.43,2.08
Fc1ccc(-c2ncn(C3CCNCC3)c2-c2ccnc(Oc3ccc4c(c3)OCO4)n2)cc1,3.17,6.2,10.9,0.4,2.16,2.85,3.42,3.09,3.51,1.6
NS(=O)(=O)c1ccc(N/N=C2\C(=O)Nc3ccc(-c4cnco4)cc32)cc1,7.81,5.08,23.3,–,-2.26,1.72,7.36,-1.08,0.6,-3.91
c1ccc(Oc2ccc(Nc3ncc(-c4ccccc4)o3)cc2)cc1,2.97,3.85,5.01,1.77,2.01,4.11,2.94,-1.75,1.99,0.89
Cc1ccc(C(=O)NC2CCC2)cc1-c1ccc(C(=O)NCC2CC2)cc1,2.7,4.64,6.65,2.06,3.83,4.44,5.62,0.92,1.77,2.02
COc1cc(N2CCN(C(C)C)CC2)ccc1Nc1nc(Nc2ccc(F)cc2C(=O)NC[C@@H](O)CO)c2cc[nH]c2n1,-0.08,3.99,5,80.6,92.6,110,116,26.6,78,-1.99
NCc1ccc(-n2c(-c3nonc3N)nc3cnccc32)cc1,0.2,6.26,10.4,5.71,8.21,8.46,8.17,3.81,2.5,1.67
Fc1ccc(-c2nc3n(c2-c2ccncc2)CCS3)cc1,-3.64,4.65,7.02,-2.12,-4.05,7.27,5.39,2.11,1.09,-1.96
NC(=O)c1ccc(Oc2nccc(-c3c(-c4ccc(F)cc4)ncn3C3CCNCC3)n2)cc1,3.44,6.86,8.21,5.51,7.32,7.88,6.48,3.06,4.99,3.1
Cc1nnc(-c2ccc(C)c(-c3ccc(C(=O)NCc4ccc(Cl)cc4)cc3)c2)o1,-1.62,4.39,5.02,-3.42,-3.35,5.65,6.19,1.93,1.98,-2.09

SMILES,inhibition [1] [%],inhibition [2] [%],inhibition [3] [%],inhibition [4] [%],inhibition [5] [%],inhibition [6] [%],inhibition [7] [%],inhibition [8] [%],inhibition [9] [%],inhibition [10] [%]
CN1CCN(CCCNc2nc3ccc(Oc4ccc(NC(=O)Nc5cc(C(F)(F)F)ccc5F)cc4)cc3[nH]2)CC1,-1.88,4.66,9.14,-9.82,-7.78,-3.22,–,1.22,0.55,-2.06
O=C(Nc1ccc(Oc2ccc3[nH]c(NC(=O)c4ccccc4)nc3c2)cc1)Nc1cc(C(F)(F)F)ccc1F,21.5,7.45,21.8,10.6,7.91,2,2.26,2.66,3.55,1.11
O=C(NCC1CC1)c1ccc(-c2cccc(C(=O)NC3CC3)c2)cc1,2.23,2.5,7.59,2.46,4.73,1.73,3.95,1.19,2.93,1.15
Fc1ccc(-c2c(-c3ccncc3)nc3n2CCS3)cc1,0.5,2.36,4.87,-4.27,-5.03,5.99,6.13,0.59,0.48,-2.9
CS(=O)(=O)CCNCc1ccc(-c2ccc3ncnc(Nc4ccc(OCc5ccccc5)c(Br)c4)c3c2)o1,1.37,7.33,10.2,–,-5.4,2.87,1.17,2.56,2.95,-4.12
NC(=O)c1cc(-c2ccc(F)cc2)cc(-c2ccncc2)c1N,5.17,6.59,7.14,2.14,-0.61,5.25,5.27,1.58,1.32,0.92
O=C1Nc2ccc(I)cc2C1=Cc1cc(Br)c(O)c(Br)c1,6.7,6.42,8.5,5.43,2.95,6.33,5.95,0.52,2.5,1.48
CN(C)CCCNc1nccc(-c2c(-c3ccc(F)cc3)nn3cc(C(F)(F)F)ccc23)n1,0.28,3.12,7.89,-7.12,-5.52,0.53,-0.49,2.55,0.73,-2.44
NS(=O)(=O)c1ccc(Nc2cc(-c3ccc(O)c(F)c3)n[nH]2)cc1,9.16,0.38,11.1,-1.39,-0.67,-3.62,2.77,-4.66,-2.36,0.74
COc1cc(Nc2ncc3c(C)nc(-c4cccc(C(F)(F)F)c4)n3n2)cc(OC)c1OC,39.7,6.2,22.6,2.62,5.74,5.92,8.95,1.64,3.39,2.02
COc1ccc(C2=C(N3CCc4ccccc43)C(=O)NC2=O)cc1,4.68,8.17,9.54,4.43,6.19,4.83,8.59,2.42,1.91,1.76
CNC(=O)c1cncc(/C=C/c2c(C)cccc2C)c1,29.6,17.2,58.9,-3.76,-5.13,0.95,4.95,2.26,1.08,-3.14
Fc1ccc(-c2ncn(C3CCNCC3)c2-c2ccnc(Oc3ccc(Oc4ccccc4)cc3)n2)cc1,5.66,5.33,8.1,5.31,1.58,7.04,3.44,1.91,3.32,3.37
C/C(Nc1ccc(S(N)(=O)=O)cc1)=C1/C(=O)Nc2ccccc21,2.57,-0.82,6.24,0.12,9.94,2.85,12.7,-2.56,-0.64,-0.1
Fc1ccc(-c2ncn(C3CCNCC3)c2-c2ccnc(Oc3ccc(F)c(F)c3)n2)cc1,-4.44,5.11,4.68,–,-4.9,-2.06,0.24,3.04,2.75,-3.95
COc1cccc(-n2cnc3c(N/N=C/c4ccncc4)ncnc32)c1,25.6,0.9,16.3,–,-8.19,-2.78,-4.12,1,0.57,-2.76
N#Cc1ccc(Oc2nccc(-c3c(-c4ccc(F)cc4)ncn3C3CCNCC3)n2)cc1,3.01,5.66,5.1,-0.43,0.96,3.29,3.86,3.14,4.24,-0.47

# From ChEMBL document CHEMBL1961873, “Compounds: GSK PKIS; Assays: Nanosyn kinase panel” (2012)
